The results in this text go back to PubChem BioAssay (Tox21).

The structures appear in SMILES notation. “And” between values parts separate entries of the source, which are not always exact repeats. Identical values can stand only once. A structure can be active in one record and inactive in another. The source made the active and inactive calls. Unless noted, the call rests on the fitted dose curve; in most records, active means well fitted curve in the direction sought with a large enough effect in the repeat runs; inconclusive means weak or mixed curves; inactive means no such curve, though single readings can be large; an effect the other way counts as inactive or inconclusive.

Assay [1] is described as follows: qHTS assay to identify small molecule antagonists of the thyroid receptor (TR) signaling pathway - cell viability counter screen (AID 743064). Further: nearly all actives have a fitted effect of over 50% in size. Further: potency means the concentration at half of the fitted maximal effect. The method, boiled down:
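In-well cytotoxicity read by CellTiter-Fluor (30 min, 37 C) following 23.5 h exposure of GH3 cells bearing a TRE-luciferase sensor. Compounds were added alongside 1 nM (final) T3 to drive TR transactivation.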
(In qHTS, concentration-response curves come from the screen itself.)

Assay [2] can be described thus: qHTS assay to identify small molecule antagonists of the thyroid receptor (TR) signaling pathway (AID 743065). Further: nearly all actives have a fitted effect of over 55% in size. Further: potency means the concentration at half of the fitted maximal effect. On activity, negative = inhibition: series mostly up to about 70 µM. The method, boiled down:
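Antagonism measured as loss of luciferase signal in GH3 cells stably carrying a TRE-luciferase reporter, co-treated with compound and T3 (1 nM final) for 23.5 h at 37 C. Viability was read in the same well by CellTiter-Fluor.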

Assay [3] deals with thyroid hormone receptor (rat, GH3 cells). Briefly: qHTS assay to identify small molecule agonists of the thyroid receptor (TR) signaling pathway (AID 743066; calls by dose curve).
The target in assay [4] is Estrogen receptor (Homo sapiens) (UniProt P03372). In words: qHTS assay to identify small molecule antagonists of the estrogen receptor alpha (ER-alpha) signaling pathway (AID 743069; active means well fitted curve in the direction sought with a large enough effect in the signal ratio in the repeat runs, not every such curve was filed as active; inconclusive means weak or mixed curves, or effect the other way; inactive means no such curve, though single readings can be large or run the other way; the % refers to the signal ratio; further: potency means the concentration at half of the fitted maximal effect). The method, boiled down: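 ER-alpha-UAS-bla GripTite HEK293 line; 2% charcoal-stripped FBS overnight; plated, 4 hr 37C/5% CO2; cpd in DMSO + 17beta-estradiol, 18 hr 37C; LiveBLAzer B/G FRET substrate 2 hr RT; fluorescence intensity.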
Estrogen receptor (Homo sapiens), sequence (P03372 whole entry, looked up): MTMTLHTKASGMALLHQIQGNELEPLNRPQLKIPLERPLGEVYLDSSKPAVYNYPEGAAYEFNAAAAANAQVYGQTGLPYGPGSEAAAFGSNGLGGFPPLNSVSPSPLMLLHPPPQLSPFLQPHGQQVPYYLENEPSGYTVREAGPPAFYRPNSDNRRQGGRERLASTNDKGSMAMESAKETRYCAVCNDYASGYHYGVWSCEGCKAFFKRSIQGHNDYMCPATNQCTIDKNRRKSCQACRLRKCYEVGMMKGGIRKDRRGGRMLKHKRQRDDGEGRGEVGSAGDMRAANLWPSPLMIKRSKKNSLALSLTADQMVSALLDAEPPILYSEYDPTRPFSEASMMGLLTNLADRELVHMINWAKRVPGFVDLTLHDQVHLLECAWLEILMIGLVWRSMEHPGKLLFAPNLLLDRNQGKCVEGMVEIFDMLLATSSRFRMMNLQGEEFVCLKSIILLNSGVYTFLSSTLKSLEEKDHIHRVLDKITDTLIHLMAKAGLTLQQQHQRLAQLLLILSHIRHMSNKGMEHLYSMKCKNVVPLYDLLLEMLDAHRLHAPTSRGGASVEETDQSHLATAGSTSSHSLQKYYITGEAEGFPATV

Assay [5] can be described thus: qHTS assay to identify small molecule antagonists of the estrogen receptor alpha (ER-alpha) signaling pathway - cell viability counter screen (AID 743074; calls by dose curve;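 further: HEK293 cells carrying ER-alpha-UAS-bla reporter stimulated with 17beta-estradiol; nearly all actives have a fitted effect of over 45% in size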).
The target of assay [6] is Estrogen receptor (Homo sapiens) (UniProt P03372). Briefly: qHTS assay to identify small molecule agonists of the estrogen receptor alpha (ER-alpha) signaling pathway (AID 743075; calls by dose curve;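 further: HEK293 GripTite cells with ER-alpha and UAS-driven beta-lactamase reporter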).
The target is the same in assay [7]. In words: qHTS assay to identify small molecule agonists of the estrogen receptor alpha (ER-alpha) signaling pathway using the BG1 cell line (AID 743079). Further: nearly all actives have a fitted effect of over 20% in size. Further: potency means the concentration at half of the fitted maximal effect.
Assay [8] can be described thus: qHTS assay to identify small molecule antagonists of the estrogen receptor alpha (ER-alpha) signaling pathway using the BG1 cell line - cell viability counter screen (AID 743081).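 Further: compound given together with 17beta-estradiol as the ER stimulus; series mostly up to about 70 µM; nearly all actives have a fitted effect of over 45% in size.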
In another assay the target is Aromatase (Homo sapiens) (UniProt P11511). In words: qHTS assay to identify aromatase inhibitors (AID 743083). Further: series mostly up to about 70 µM; nearly all actives have a fitted effect of over 55% in size.
Aromatase (Homo sapiens), sequence (P11511 whole entry, looked up): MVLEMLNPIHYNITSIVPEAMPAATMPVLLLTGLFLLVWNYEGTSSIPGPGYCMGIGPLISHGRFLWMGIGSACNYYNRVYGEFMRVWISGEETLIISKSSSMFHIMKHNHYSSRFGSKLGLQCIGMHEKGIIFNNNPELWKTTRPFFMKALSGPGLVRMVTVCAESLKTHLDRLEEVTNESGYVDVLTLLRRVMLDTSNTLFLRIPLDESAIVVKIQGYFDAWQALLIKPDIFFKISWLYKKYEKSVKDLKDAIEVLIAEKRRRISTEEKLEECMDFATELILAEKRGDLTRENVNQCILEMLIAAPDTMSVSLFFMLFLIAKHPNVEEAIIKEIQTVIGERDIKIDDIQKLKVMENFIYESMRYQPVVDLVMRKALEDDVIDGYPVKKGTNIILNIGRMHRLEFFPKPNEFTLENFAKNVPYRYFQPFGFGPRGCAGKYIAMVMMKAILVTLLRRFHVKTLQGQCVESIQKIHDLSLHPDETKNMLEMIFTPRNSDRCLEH
The nature of assay [9]: qHTS assay to identify aromatase inhibitors - cell viability counter screen (AID 743084).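 Further: cells stimulated with testosterone during compound exposure; nearly all actives have a fitted effect of over 55% in size.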
The nature of assay [10]: qHTS assay to identify small molecule that activate the aryl hydrocarbon receptor (AhR) signaling pathway - cell viability counter screen (AID 743086). Further: series mostly up to about 70 µM; nearly all actives have a fitted effect of over 45% in size. The procedure, abridged: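 Cytotoxicity counter screen: CellTiter-Fluor signal (30 min, 37 C) in 4000 HepG2 cells/well carrying the DRE-luciferase reporter, following 24 h compound exposure at 37 C.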
Assay [11] has as its target Peroxisome proliferator-activated receptor gamma (Homo sapiens) (UniProt P37231). In words: qHTS assay to identify small molecule antagonists of the peroxisome proliferator-activated receptor gamma (PPARg) signaling pathway (AID 743191; calls by dose curve; further: nearly all actives have a fitted effect of over 30% in size; further: potency means the concentration at half of the fitted maximal effect; on ratio activity, negative = inhibition: series mostly up to about 63 µM). The method, boiled down:
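Beta-lactamase reporter under UAS control in HEK293H PPARg-bla cells; compound treatment 17 h at 37C. Read-out: fluorescence intensity after 1 h room-temperature incubation with LiveBLAzer B/G FRET substrate.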

The nature of assay [12]: qHTS assay to identify small molecule antagonists of the peroxisome proliferator-activated receptor gamma (PPARg) signaling pathway - cell viability counter screen (AID 743194). Further: nearly all actives have a fitted effect of over 55% in size. The method, boiled down: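 Viability was measured as CellTiter-Glo luminescence in GeneBLAzer PPARg UAS-bla HEK293H cells. These cells had been exposed 17 h at 37 C to compounds together with rosiglitazone at 50 nM final, with the beta-lactamase readout taken in the same wells.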

A short description of assay [13]: qHTS assay for small molecule agonists of the antioxidant response element (ARE) signaling pathway - cell viability counter screen (AID 743203; calls by dose curve; further: nearly all actives have a fitted effect of over 55% in size). The method, boiled down: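 Following 16 hrs of compound treatment at 37C, HepG2 cells with an ARE-controlled beta-lactamase gene were lysed with CellTiter-Glo. Luminescence was read after 30 min at room temperature.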
A short description of assay [14]: qHTS assay for small molecule activators of the heat shock response signaling pathway - cell viability counter screen (AID 743209). Further: nearly all actives have a fitted effect of over 50% in size. The method, boiled down:
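Readout: CellTiter-Glo luminescence, 30 min at room temperature. System: HSE-bla HeLa cells, 1500/well, plated overnight. Treatment: compounds in DMSO, 5 h at 37 C.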

Assay [15] can be described thus: qHTS assay for small molecule activators of the heat shock response signaling pathway (AID 743210; active means well fitted activation curve with a large enough effect in the signal ratio in the repeat runs, with a control signal flat, not every such curve was filed as active; inconclusive means weak or mixed curves; the % refers to the signal ratio;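 further: HeLa cells with beta-lactamase reporter driven by heat shock elements; series mostly up to about 63 µM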). The procedure, abridged: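 HeLa HSE-bla cells, overnight plating; cpd in DMSO 5 h, 37 C; LiveBLAzer B/G FRET substrate 2.5 h RT; fluorescence intensity read.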
The nature of assay [16]: qHTS assay to identify small molecule antagonists of the estrogen receptor alpha (ER-alpha) signaling pathway using the BG1 cell line (AID 743080; calls by dose curve;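 further: BG1 cells stimulated with 17beta-estradiol alongside compound; nearly all actives have a fitted effect of over 25% in size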; further: potency means the concentration at half of the fitted maximal effect; on activity change, negative = inhibition: series mostly up to about 70 µM). The method, boiled down: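 BG1Luc4E2, endogenous ER-alpha, 4xERE-luc; 5 d charcoal-stripped FBS, phenol red free; 24 h plating; cpd + 17beta-estradiol 21.5 h, 37 C/5% CO2; CellTiter-Fluor viability 30 min, then ONE-Glo luciferase 30 min RT.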

The target in assay [17] is Aryl hydrocarbon receptor (Homo sapiens) (UniProt P35869). Briefly: qHTS assay to identify small molecule that activate the aryl hydrocarbon receptor (AhR) signaling pathway (AID 743085). Further: nearly all actives have a fitted effect of over 15% in size. Further: potency means the concentration at half of the fitted maximal effect.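 On activation: HG2L7.5c1 human HepG2 liver cells with stably integrated DRE-driven firefly reporter; series mostly up to about 70 µM.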 The method, boiled down: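 Luminescence (ONE-Glo) from a dioxin-responsive-element luciferase reporter in HG2L7.5c1 HepG2 cells after 24 hr compound exposure at 37C; viability measured by CellTiter-Fluor fluorescence beforehand.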
Aryl hydrocarbon receptor (Homo sapiens), sequence (P35869 whole entry, looked up): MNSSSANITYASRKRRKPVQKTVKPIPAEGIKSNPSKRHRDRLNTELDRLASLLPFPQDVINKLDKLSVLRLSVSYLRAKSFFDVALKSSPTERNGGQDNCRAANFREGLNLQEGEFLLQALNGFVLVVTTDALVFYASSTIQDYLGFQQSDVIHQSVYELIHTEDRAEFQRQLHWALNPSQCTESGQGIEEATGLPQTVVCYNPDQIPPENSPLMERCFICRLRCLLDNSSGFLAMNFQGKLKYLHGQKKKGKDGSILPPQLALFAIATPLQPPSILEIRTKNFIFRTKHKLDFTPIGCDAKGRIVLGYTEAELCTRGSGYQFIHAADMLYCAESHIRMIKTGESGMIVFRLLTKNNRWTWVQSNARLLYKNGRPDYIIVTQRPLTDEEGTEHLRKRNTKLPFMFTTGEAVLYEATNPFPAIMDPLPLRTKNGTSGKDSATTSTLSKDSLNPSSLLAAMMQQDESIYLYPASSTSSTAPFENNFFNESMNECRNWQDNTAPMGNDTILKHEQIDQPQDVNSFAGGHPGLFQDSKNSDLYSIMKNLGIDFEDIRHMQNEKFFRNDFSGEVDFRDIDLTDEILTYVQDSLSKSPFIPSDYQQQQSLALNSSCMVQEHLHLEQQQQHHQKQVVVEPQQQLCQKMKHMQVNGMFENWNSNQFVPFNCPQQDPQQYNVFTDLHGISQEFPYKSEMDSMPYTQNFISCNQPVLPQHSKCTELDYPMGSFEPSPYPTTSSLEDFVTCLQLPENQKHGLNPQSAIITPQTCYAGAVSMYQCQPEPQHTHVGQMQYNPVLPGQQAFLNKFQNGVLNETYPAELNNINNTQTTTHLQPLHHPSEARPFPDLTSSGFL

The target in assay [18] is Peroxisome proliferator-activated receptor gamma (Homo sapiens) (UniProt P37231). Briefly: qHTS assay to identify small molecule agonists of the peroxisome proliferator-activated receptor gamma (PPARg) signaling pathway (AID 743094; active means well fitted activation curve with a large enough effect in the signal ratio in the repeat runs, not every such curve was filed as active; inconclusive means weak or mixed curves, or effect the other way; inactive means no such curve, though single readings can be large or run the other way; the % refers to the signal ratio). The procedure, abridged: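 Compounds dissolved in DMSO were added to PPARg UAS-bla HEK293H cells for 17 h at 37C, and reporter expression was quantified by fluorescence intensity after 1 h with LiveBLAzer B/G FRET substrate.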
Peroxisome proliferator-activated receptor gamma (Homo sapiens), sequence (P37231 whole entry, looked up): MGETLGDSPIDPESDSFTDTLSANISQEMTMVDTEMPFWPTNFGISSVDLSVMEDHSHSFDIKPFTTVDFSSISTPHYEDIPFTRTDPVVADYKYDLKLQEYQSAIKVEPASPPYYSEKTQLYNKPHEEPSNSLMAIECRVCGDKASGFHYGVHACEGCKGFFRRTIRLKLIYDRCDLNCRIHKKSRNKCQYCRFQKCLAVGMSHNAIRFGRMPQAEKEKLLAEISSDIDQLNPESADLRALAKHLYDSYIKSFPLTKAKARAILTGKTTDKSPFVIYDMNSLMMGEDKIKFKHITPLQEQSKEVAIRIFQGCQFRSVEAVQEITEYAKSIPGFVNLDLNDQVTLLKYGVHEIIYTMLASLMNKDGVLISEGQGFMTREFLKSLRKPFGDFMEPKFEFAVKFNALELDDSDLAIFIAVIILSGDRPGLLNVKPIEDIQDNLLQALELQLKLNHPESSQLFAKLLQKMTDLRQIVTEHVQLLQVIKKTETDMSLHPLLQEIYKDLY

A short description of assay [19]: qHTS assay for small molecule agonists of the antioxidant response element (ARE) signaling pathway (AID 743202; active means well fitted activation curve with a large enough effect in the signal ratio in the repeat runs, not every such curve was filed as active; inconclusive means weak or mixed curves, or effect the other way; inactive means no such curve, though single readings can be large or run the other way; the % refers to the signal ratio). The method, boiled down:
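Quantitative high-throughput format in HepG2 cells bearing an integrated ARE-beta-lactamase reporter. Compound exposure lasted 16 h at 37 C, and fluorescence was read 2 h after adding LiveBLAzer B/G substrate at room temperature.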
On the % scale 0 is the no-effect control and ±100 the full control effect.

Take `COc1cc(/C=C/c2ccccc2)oc(=O)c1`: the Potency result in assay [1], in assay [2], in [4], in assay [5], in [6] and in [8] was “inactive” in each case. Moreover, the Potency result (in the assay with Aromatase (Homo sapiens); in assay [9]; in [10]; in assay [11]; in assay [12]; in assay [13]) was “inactive” throughout. Also, the Potency result in assay [14] and in assay [15] was “inactive” throughout. Moreover, the compound was called inactive in assay [3]. Moreover, in assay [7], the Potency is 2520 nM (active).
Turning to `CCC(CC)(CC(=O)Nc1cccc(/C=C/c2nc(C3CCC3)cs2)c1)C(=O)O`, the Potency result in assay [1], in assay [2], in assay [5], in assay [6], in assay [7] and in [16] was “inactive” in each case. In addition, the Potency result (in assay [8]; in the assay with Aromatase (Homo sapiens); in [9]; in assay [10]; in [18]; in assay [12]) was “inactive” each time. Moreover, the Potency result in [14] and in [15] was “inactive” throughout. Besides, the call in assay [3] was inactive. Besides, the Potency in assay [17] is 8410 nM (active).
Take `O=C(O)O`: the activity change, negative = cytotoxic in assay [1] is -0.346% [at 8.44 µM] (inactive). Also, the results for the activity, negative = inhibition (in [2]; in assay [4]; in the assay with Aromatase (Homo sapiens)) were -9.25% [at 8.44 µM] (inactive), -5.09% [at 6.71 µM] (inactive) and -0.932% [at 8.47 µM] (inactive), respectively. Moreover, the activation in assay [3] was 0.119% [at 8.08 µM] (inactive); in assay [6] it was -2.02% [at 6.71 µM] (inactive); in assay [17], -1.17% [at 8.47 µM] (inactive); in assay [18] it was -5.02% [at 7.08 µM] (inactive); in assay [19], -11.2% [at 8.36 µM] (inactive). The activity, negative = cytotoxicity in [5] was 16.5% [at 6.72 µM] (inactive). Also, the activity change, negative = inhibition in [16] was 10.7% [at 8.47 µM] (inactive). In addition, the figures for the activity change, negative = cytotoxicity in [8], in assay [9] and in [12] were -13.4% [at 8.47 µM] (inactive), -13.2% [at 8.47 µM] (inactive) and 0.913% [at 5.95 µM] (inactive), respectively. The viability change, negative = cytotoxic in assay [10] was -24.2% [at 8.47 µM] (inactive); in [13] it was 6.5% [at 8.36 µM] (inactive). Also, the ratio activity, negative = inhibition in assay [11] is -1.11% [at 5.95 µM] (inactive).
As for `CC1=Nc2ccccc2C1(C)C`, the Potency entry in assay [1], in assay [2], in assay [4], in assay [5], in [6] and in assay [7] was “inactive” each time. Also, the Potency entry (in [16]; in assay [8]; with Aromatase (Homo sapiens); in assay [9]; in [17]; in assay [10]) was “inactive” throughout. The Potency result in assay [12], in [19], in assay [13] and in [14] was “inactive” throughout. Further, the compound was called inactive in assay [3].
Regarding `CCCCNS(=O)(=O)c1ccc(C)cc1`, the Potency entry in assay [1], in [2], in [4], in [5], in assay [6] and in assay [7] was “inactive” in each case. The Potency result in assay [16], in assay [8], in assay [9], in [17], in assay [10] and in [18] was “inactive” throughout. Also, the Potency result in assay [11], in assay [12], in [13], in assay [14] and in assay [15] was “inactive” each time. In addition, the call in assay [3] was inactive.
As for `COc1c(C)c2c(c(O)c1C/C=C(\C)CCC(=O)OCCN1CCOCC1)C(=O)OC2`, the Potency was 1680 nM (active) in assay [1]; 944 nM (active) in [2]; 3380 nM [inconclusive] (active) in assay [4]; 13300 nM (active) in assay [7]; 473 nM (active) in [11]. For the same compound, the outcome in assay [3] was inactive. The Potency result (in assay [5]; in [8]; with Aromatase (Homo sapiens); in assay [9]; in assay [17]; in [10]) was “inactive” throughout. For the same compound, the Potency entry in assay [14] and in assay [15] was “inactive” in each case.
Take `CCCCCCCCCCCC(=O)OCC(C)OC(=O)CCCCC(=O)O` (centres undefined): the Potency entry in [1], in [2], in [4], in [5], in [7] and in assay [16] was “inactive” each time. The Potency result (in assay [8]; with Aromatase (Homo sapiens); in [9]; in assay [17]; in assay [10]; in [12]) was “inactive” in each case. In addition, the Potency result in assay [13] and in assay [14] was “inactive” each time. Moreover, the result in assay [3] was inactive.
As for `CC(=O)[C@H]1CC[C@H]2[C@@H]3CCC4=CC(=O)CC[C@]4(C)[C@H]3CC[C@]12C`, the Potency was 60800 nM (active) in assay [1]; 13.3 µM (active) and 21.6 µM (active) and 27.3 µM (active) in assay [2]; “inactive and 54.2 µM (active) and 68.6 µM (active)” in assay [16]. Further, in [3], the call was inactive. In addition, the Potency entry (in assay [4]; in [5]; in assay [6]; in assay [7]; in assay [8]; with Aromatase (Homo sapiens)) was “inactive” each time. For the same compound, the Potency entry in [9], in assay [17], in [10], in [18], in assay [14] and in assay [15] was “inactive” each time.
